Inconclusive results are not listed. Calls of active or inactive are those of the source.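 The calls were made as follows, unless noted: active = inhibition above 50%, about 3 SD of the validation set; inactive = the rest.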
Tests used:
[1] = rapamycin-like changes in RPL19A-GFP expression – cell-based, S. cerevisiae, multiplex flow cytometry, primary screen (AID 1862; in the data active = percent of DMSO control GFP below about 86%;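 also: lower values mimic rapamycin by blocking the RPL19A rise seen in DMSO cells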); details: S. cerevisiae RPL19A-GFP strain, flow cytometry fluorescence, 3 h; at 10 µM; stronger effect = lower value
[2] = TOR pathway GLN3 branch reporter MEP2-GFP changes – S. cerevisiae, multiplex flow cytometry, primary screen (AID 1867;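 active = GFP response, as percent of the DMSO control, above the screen-wide mean plus 3 SD, about 139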;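 also: median GFP channel fluorescence of barcode-gated MEP2-GFP cells measured by flow cytometry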); details: S. cerevisiae MEP2-GFP strain, 3 h, at 10 µM, stronger effect = higher value, 100% means same as DMSO wells
[3] = TOR pathway RTG branch CIT2 reporter changes – S. cerevisiae, GFP fusion, multiplex flow cytometry, primary screen (AID 1870;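 active = percent response above a set limit, the screen-wide mean plus 3 SD, cut at about 130% in these data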;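 also: barcoded CIT2-GFP strain pooled with four other GFP strains with rapamycin as positive control; median GFP fluorescence per well over plate mean of DMSO wells so 100% = DMSO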); details: S. cerevisiae CIT2-GFP expression, 3 h, at 10 µM, stronger effect = higher value
[4] = TOR pathway LAP4-GFP level changes – S. cerevisiae, multiplex flow cytometry, primary screen (AID 1873;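 active = GFP signal, as percent of the solvent control, above the screen mean plus 3 SD, about 149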); details: S. cerevisiae LAP4-GFP expression, 3 h, at 10 µM, stronger effect = higher value
[5] = yeast AGP1-GFP level changes, GLN3 branch – cell-based, multiplex flow cytometry, S. cerevisiae, primary screen (AID 1887;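 active = GFP signal above the screen-wide mean plus 3 SD, that is over about 124.5% of the solvent control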;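 also: AGP1-GFP fusion strain of S. cerevisiae within a five-strain barcoded multiplex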); details: 3 h, at 10 µM, stronger effect = higher value
[6] = reduced mouse 2C T cell binding to pMHC/ICAM-1 vesicles – MLPCN validation set, flow cytometry, LFA-1/ICAM-1 modulator project, pilot screen (AID 2523;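 active = response below a set limit, under 55% cells CD8-positive and vesicle-bound, and CD8 cells' 90th-percentile brightness under 279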;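 as to vesicle binding response: mean PE anti-B7-1 fluorescence of CD8+ cells relative to row control; 100% = QL9-loaded vesicles with DMSO vehicle in the same plate row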); details: 2C mouse CD8+ T cells, at 7 µM, stronger effect = lower value; double positive events: measured here: CD8+/vesicle+ event percentage
[7] = target: Integrin beta-1 (Homo sapiens) + Integrin alpha-4 (Homo sapiens) (UniProt P13612+P05556); assay: alpha4beta1 integrin LIBS antibody binding reduction – U937 cells, HUTS-21 mAb, flow cytometry, validation set, VLA-4 allosteric modulator project, pilot screen (AID 2674); details: HUTS-21 LIBS mAb binding, at 6.7 µM, stronger effect = higher value, binding induced by LDV ligand;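 also: antibody binding induced by the VLA-4 ligand LDV present at three times its Kd; 0% = LDV ligand with antibody and no compound and 100% = antibody without LDV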
Integrin beta-1 (Homo sapiens) + Integrin alpha-4 (Homo sapiens), sequence (P05556 whole entry, looked up): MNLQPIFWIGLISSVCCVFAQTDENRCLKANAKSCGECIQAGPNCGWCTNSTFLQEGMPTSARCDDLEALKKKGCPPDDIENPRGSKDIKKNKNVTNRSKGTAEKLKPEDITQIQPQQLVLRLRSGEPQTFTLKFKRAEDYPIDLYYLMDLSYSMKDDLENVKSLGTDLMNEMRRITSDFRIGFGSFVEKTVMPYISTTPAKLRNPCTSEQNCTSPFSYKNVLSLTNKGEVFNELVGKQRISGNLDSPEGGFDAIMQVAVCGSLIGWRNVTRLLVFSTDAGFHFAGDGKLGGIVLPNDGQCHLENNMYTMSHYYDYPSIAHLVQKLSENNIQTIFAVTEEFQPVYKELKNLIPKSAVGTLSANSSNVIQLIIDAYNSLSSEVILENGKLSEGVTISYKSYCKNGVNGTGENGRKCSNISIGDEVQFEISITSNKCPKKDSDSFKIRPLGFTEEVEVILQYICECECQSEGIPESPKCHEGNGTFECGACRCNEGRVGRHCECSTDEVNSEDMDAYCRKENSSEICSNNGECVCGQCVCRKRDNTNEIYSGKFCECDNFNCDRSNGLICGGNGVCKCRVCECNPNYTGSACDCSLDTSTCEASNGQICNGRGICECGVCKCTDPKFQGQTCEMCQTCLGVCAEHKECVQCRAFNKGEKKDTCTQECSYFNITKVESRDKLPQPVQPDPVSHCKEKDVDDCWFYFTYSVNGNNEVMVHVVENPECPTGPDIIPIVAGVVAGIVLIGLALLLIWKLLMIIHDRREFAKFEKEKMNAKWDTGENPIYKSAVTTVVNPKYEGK
Integrin beta-1 (Homo sapiens) + Integrin alpha-4 (Homo sapiens), sequence (P13612 whole entry, looked up): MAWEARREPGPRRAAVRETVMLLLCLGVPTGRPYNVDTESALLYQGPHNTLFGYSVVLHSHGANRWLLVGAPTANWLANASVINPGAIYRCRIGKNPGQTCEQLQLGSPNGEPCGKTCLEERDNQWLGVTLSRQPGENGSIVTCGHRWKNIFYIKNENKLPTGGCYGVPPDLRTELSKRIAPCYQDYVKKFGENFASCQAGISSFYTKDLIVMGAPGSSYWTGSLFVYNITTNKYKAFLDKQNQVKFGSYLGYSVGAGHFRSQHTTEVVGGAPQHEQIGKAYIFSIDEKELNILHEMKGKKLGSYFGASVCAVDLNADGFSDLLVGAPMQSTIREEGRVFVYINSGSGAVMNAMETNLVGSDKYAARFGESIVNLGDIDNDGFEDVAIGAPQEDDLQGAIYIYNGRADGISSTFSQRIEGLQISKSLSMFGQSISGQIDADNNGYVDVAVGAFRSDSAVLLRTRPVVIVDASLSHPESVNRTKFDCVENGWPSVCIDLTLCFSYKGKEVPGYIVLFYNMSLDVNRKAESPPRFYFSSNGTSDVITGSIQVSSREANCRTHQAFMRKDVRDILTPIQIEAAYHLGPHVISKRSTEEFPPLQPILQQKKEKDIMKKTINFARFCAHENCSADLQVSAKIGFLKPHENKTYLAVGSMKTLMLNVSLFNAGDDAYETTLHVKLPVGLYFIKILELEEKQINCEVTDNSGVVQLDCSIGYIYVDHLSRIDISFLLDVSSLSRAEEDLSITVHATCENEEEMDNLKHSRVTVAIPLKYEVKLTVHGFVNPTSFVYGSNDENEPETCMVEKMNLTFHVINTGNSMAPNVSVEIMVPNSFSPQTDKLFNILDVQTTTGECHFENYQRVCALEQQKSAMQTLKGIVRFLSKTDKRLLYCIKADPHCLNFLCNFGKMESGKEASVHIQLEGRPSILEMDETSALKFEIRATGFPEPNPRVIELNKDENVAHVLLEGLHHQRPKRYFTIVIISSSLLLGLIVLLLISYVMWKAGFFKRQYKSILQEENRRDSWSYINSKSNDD

[8] = calorie-restriction mimetic ROS inhibitors, yeast – validation compound set, pilot screen (AID 2706;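 active = superoxide response below 65% of plate, a cut near 3 SD across the whole screen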;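 also: yeast exposed to compound for one week at 30 degrees C before staining; 100% = mean of all compound wells on the same plate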); details: S. cerevisiae aging, superoxide DHE fluorescence; at 10 µM; stronger effect = lower value
[9] = target: Beta-adrenergic receptor kinase 1 (Homo sapiens) (UniProt P25098); assay: GRK2 binders displacing RNA aptamer, biochemical, validation, human GRK2, bead flow cytometry (AID 488806;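 active = aptamer binding inhibition above 30%, about 3 SD of noise from non-fluorescent compounds; inactive = inhibition at or below 30%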); details: bead-bound GRK2, FAM-aptamer displacement, at 10 µM, stronger effect = higher value
Beta-adrenergic receptor kinase 1 (Homo sapiens), sequence (P25098 whole entry, looked up): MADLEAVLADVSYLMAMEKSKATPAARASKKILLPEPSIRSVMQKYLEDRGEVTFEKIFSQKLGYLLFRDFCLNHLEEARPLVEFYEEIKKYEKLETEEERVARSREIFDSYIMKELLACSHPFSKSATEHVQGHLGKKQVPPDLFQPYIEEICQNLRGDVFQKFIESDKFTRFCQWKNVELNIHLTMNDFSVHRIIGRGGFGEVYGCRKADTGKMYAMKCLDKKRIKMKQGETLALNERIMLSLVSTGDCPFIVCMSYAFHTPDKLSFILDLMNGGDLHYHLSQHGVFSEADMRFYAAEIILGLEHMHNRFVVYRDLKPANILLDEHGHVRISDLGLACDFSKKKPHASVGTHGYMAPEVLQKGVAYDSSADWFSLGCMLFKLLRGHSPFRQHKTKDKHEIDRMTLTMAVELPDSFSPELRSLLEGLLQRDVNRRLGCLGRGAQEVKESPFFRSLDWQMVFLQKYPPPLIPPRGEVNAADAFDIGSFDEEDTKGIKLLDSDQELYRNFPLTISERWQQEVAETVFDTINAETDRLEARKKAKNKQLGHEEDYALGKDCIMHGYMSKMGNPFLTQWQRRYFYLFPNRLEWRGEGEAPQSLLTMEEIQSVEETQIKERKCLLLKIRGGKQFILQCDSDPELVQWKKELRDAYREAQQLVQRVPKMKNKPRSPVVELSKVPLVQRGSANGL

[10] = target: Beta-2 adrenergic receptor (Homo sapiens) (UniProt P07550); assay: agonist-induced loss of surface beta2AR – cell-based, FAP fluorogen, flow cytometry, validation set, pilot screen (AID 504459;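 active = percent response above 42, roughly 3 SD of non-fluorescent test compounds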;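 also: agonist-driven loss of surface beta2AR via internalization measured by FAP dye flow cytometry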); details: Am2.2-beta2AR cells, at 10 µM, stronger effect = higher value
Beta-2 adrenergic receptor (Homo sapiens), sequence (P07550 whole entry, looked up): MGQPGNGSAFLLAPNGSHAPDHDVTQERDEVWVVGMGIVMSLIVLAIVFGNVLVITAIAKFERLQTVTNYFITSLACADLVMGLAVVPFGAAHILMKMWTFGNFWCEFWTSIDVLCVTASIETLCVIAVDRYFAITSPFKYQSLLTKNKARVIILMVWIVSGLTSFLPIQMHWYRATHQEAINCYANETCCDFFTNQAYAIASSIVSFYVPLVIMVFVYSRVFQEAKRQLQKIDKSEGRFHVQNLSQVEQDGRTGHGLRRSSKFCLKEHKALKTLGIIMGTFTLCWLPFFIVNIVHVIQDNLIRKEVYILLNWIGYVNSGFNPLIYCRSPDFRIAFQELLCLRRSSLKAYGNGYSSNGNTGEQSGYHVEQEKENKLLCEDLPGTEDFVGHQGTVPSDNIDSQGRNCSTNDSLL

[11] = target: AP-2 complex subunit beta (Homo sapiens) (UniProt P63010); assay: beta-arrestin/AP2 interaction blockers – biochemical, validation set, GST-AP2 beads, flow cytometry, pilot screen (AID 504541;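 active = inhibition above 54%, about 3 SD of non-fluorescent compounds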;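 also: AP2 carries R879A mutation and is captured from E. coli lysate; bead-bound FITC arrestin peptide fluorescence measuring arrestin peptide binding to AP2; 0% = DMSO wells and 100% = excess unlabeled arrestin peptide control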); details: FITC arrestin peptide, at 10 µM, stronger effect = higher value, AP2 beta2 appendage fragment, R879A mutant
AP-2 complex subunit beta (Homo sapiens), sequence (P63010 whole entry, looked up, the tested form may be a part, one chain of several): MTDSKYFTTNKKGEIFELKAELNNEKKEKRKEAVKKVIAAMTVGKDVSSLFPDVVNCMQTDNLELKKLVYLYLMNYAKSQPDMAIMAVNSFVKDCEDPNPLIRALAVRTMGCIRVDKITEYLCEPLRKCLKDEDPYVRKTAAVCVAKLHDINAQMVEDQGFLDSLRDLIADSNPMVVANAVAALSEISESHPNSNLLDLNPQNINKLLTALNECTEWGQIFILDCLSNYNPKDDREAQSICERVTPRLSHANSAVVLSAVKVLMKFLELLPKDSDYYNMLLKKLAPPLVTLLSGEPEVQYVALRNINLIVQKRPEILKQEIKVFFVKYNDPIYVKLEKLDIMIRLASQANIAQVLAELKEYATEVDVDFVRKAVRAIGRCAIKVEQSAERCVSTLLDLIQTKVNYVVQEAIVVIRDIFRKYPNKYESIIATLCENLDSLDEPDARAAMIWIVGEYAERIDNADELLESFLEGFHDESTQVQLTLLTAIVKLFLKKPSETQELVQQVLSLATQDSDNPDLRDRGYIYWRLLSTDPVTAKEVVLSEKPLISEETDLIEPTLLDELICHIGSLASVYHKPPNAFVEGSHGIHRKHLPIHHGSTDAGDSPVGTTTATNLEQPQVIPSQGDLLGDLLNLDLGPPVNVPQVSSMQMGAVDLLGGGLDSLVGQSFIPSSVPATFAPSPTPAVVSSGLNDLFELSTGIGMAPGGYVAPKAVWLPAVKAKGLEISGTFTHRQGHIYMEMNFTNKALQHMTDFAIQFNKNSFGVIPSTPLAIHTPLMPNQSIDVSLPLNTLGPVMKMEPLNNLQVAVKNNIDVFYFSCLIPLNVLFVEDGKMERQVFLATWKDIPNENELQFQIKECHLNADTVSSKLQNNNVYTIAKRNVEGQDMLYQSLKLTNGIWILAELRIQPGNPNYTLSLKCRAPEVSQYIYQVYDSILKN

[12] = cytosolic pH regulators acting via V-ATPase – S. cerevisiae, pHLuorin, HTS validation (AID 504600; in the data active = response above about 15%;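 also: plate controls were DMSO for no effect and reference compound for full effect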); details: V-ATPase proton transport, at 10 µM, stronger effect = higher value
[13] = test system: anti-desmoglein-3 scFv antibody binding to human DSG3; assay: blockers of pathogenic pemphigus antibody–desmoglein-3 binding – biochemical, validation compound set, bead-based, flow cytometry, pilot screen (AID 588368;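 active = binding below the plate cutoff, the plate median minus 3 SD, with a reading above zero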;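 also: signal is the median channel fluorescence of bead-bound GFP antibody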); details: Protein G beads, DSG3-Fc, scFv-GFP binding, at 10 µM, stronger effect = lower value
[14] = Nile Red efflux blockade in pump-expressing yeast – validation compound set, multiplex, phenotypic, pilot screen (AID 588506;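 active = efflux inhibition above 0.42, the validation set average plus 4 SD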;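 also: Nile Red retained in cells so higher fluorescence means more efflux inhibition; 0 = negative control wells and 1 = enniatin B 25 µM full block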); details: S. cerevisiae pump-expressing triplex, Nile Red efflux flow cytometry; at 10 µM; stronger effect = higher value; the pumps come from Candida albicans
[15] = target: ATP-binding cassette sub-family B member 6 (Homo sapiens) (UniProt Q9NP58); assay: blockers of ABCB6-driven porphyrin uptake – K562-ABCB6 cells, flow cytometry, validation set, pilot screen (AID 588550;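 active = inhibition above the screen-wide mean plus 3 SD, about 51%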;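 also: 0% = DMSO wells and 100% = benzethonium chloride 70 µM positive control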); details: K562-ABCB6 porphyrin accumulation, 1 h, at 10 µM, stronger effect = higher value
ATP-binding cassette sub-family B member 6 (Homo sapiens), sequence (Q9NP58 whole entry, looked up): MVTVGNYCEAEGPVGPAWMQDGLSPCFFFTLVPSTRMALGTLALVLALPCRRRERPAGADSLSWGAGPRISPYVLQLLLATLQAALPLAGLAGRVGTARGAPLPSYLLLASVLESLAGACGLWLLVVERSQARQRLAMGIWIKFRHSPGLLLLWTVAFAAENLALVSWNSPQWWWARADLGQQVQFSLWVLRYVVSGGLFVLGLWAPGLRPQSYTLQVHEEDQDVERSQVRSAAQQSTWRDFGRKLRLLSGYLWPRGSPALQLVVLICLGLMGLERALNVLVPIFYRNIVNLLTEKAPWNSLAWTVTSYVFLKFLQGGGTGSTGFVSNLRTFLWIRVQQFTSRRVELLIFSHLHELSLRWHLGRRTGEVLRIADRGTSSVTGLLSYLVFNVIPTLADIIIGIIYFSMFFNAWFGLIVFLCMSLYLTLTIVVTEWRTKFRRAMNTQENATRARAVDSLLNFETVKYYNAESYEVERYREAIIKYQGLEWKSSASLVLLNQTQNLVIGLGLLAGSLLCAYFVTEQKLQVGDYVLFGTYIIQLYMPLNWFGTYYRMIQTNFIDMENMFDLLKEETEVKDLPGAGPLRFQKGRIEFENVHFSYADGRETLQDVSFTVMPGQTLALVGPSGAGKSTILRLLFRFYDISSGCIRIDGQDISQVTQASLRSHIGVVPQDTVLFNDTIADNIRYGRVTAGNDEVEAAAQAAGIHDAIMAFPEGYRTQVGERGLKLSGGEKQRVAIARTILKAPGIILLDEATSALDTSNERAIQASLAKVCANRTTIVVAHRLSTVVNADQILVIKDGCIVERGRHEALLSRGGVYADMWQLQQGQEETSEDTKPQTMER

[16] = AML differentiation inducers, ER-HoxA9 marrow cells – cell-based, GFP/MAC1 double positive, flow cytometry, validation set, primary screen (AID 588685;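 active = differentiation response of at least 50%, scaled between solvent and reference control, from cells with both markers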;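 also: compound exposure lasts four days before antibody staining and flow analysis; 0% = DMSO wells and 100% = 5 µM fulvestrant positive control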); details: stronger effect = higher value, normalized: vehicle 0, fulvestrant 100

| Compound | percent of DMSO control GFP [1] | GFP response vs DMSO [2] | percent response of DMSO control [3] | GFP response vs DMSO [4] | GFP response, % of DMSO [5] | double positive events [6] | vesicle binding response [6] | inhibition [7] | superoxide response (% of plate) [8] | aptamer binding inhibition [9] | response [10] | inhibition [11] | response [12] | binding (% of control) [13] | efflux inhibition (fraction of control) [14] | inhibition [15] | differentiation response [16] |
| --- | --- | --- | --- | --- | --- | --- | --- | --- | --- | --- | --- | --- | --- | --- | --- | --- | --- |
| CN(C)CCOC(c1ccccc1)c1ccccc1 | 94.4% (inactive) | 123% (inactive) | 115% (inactive) | 87.5% (inactive) | 89.4% (inactive) | 43.1% | 107% (inactive) | 1.61% (inactive) | 96.7% (inactive) | -1% (inactive) | -13.1% (inactive) | 29.6% (inactive) | -7.12% (inactive) | 98% (inactive) | 0.52 (active) | 2% (inactive) | 1.64% (inactive) |
| CCOC(=O)Cn1c(C)cc(=O)c2ccccc21 | 97.6% (inactive) | 114% (inactive) | 91% (inactive) | 117% (inactive) | 103% (inactive) | 59.9% | 226% (inactive) | 10.5% (inactive) | 103% (inactive) | 0% (inactive) | 8.73% (inactive) | 56.3% (active) | -4.51% (inactive) | 92.6% (inactive) | 0.3 (inactive) | 0% (inactive) | 114% (active) |
| COC(=O)c1[nH]c2ccc(C)cc2c1NC(=O)CN1CCc2cc(OC)c(OC)cc2C1 | 106% (inactive) | 111% (inactive) | 117% (inactive) | 103% (inactive) | 105% (inactive) | 63.8% | 296% (inactive) | -11.8% (inactive) | 130% (inactive) | 4% (inactive) | 10.4% (inactive) | -5.24% (inactive) | -3.57% (inactive) | 101% (inactive) | 0.5 (active) | 24% (inactive) | -10.4% (inactive) |
| c1ccc(Nc2ccccn2)nc1 | 98.6% (inactive) | 105% (inactive) | 88.2% (inactive) | 115% (inactive) | 100% (inactive) | 59.3% | 190% (inactive) | -3.16% (inactive) | 97.5% (inactive) | 3% (inactive) | -8.84% (inactive) | -0.14% (inactive) | -2.96% (inactive) | 103% (inactive) | 0.26 (inactive) | 4% (inactive) | 7.2% (inactive) |
| COc1ccc(C2NC(=O)c3ccccc3O2)c(OC)c1OC (stereo not drawn) | 105% (inactive) | 104% (inactive) | 111% (inactive) | 101% (inactive) | 104% (inactive) | 61.2% | 200% (inactive) | -7.72% (inactive) | 89.7% (inactive) | 5% (inactive) | -12.7% (inactive) | -2.37% (inactive) | 1.87% (inactive) | 95.5% (inactive) | 0.11 (inactive) | 0% (inactive) | -1.71% (inactive) |
| O=C(COc1ccc(F)cc1)OCCN1CCOCC1 | 102% (inactive) | 95.1% (inactive) | 112% (inactive) | 93.3% (inactive) | 102% (inactive) | 62.8% | 246% (inactive) | -2.53% (inactive) | 89.6% (inactive) | 0% (inactive) | -7.72% (inactive) | -0.56% (inactive) | 21.8% (active) | 96.4% (inactive) | -0.1 (inactive) | -1% (inactive) | -6.6% (inactive) |
| O=C(O)/C=C/c1cnc[nH]1 | 104% (inactive) | 108% (inactive) | 106% (inactive) | 101% (inactive) | 112% (inactive) | 59.9% | 93.5% (inactive) | 2.93% (inactive) | 98.6% (inactive) | -2% (inactive) | -4.55% (inactive) | -0.6% (inactive) | -0.43% (inactive) | 103% (inactive) | 0.755 (active) | 10% (inactive) | -13.3% (inactive) |
| O=C(OCC1CCCN2CCCCC12)c1ccc2c(c1)OCO2 (stereo not drawn) | 93.7% (inactive) | 112% (inactive) | 104% (inactive) | 75.9% (inactive) | 95.9% (inactive) | 63.4% | 208% (inactive) | 13.2% (inactive) | 99.6% (inactive) | 5% (inactive) | -1.89% (inactive) | -5.07% (inactive) | 12% (inactive) | 104% (inactive) | -0.38 (inactive) | 15% (inactive) | 0% (inactive) |
| CC1(C)CC(=O)C(C2=NC(C)(C)Cc3ccccc32)=C(O)C1 | 103% (inactive) | 100% (inactive) | 108% (inactive) | 92.7% (inactive) | 101% (inactive) | 59.3% | 48.2% (inactive) | -2.53% (inactive) | 103% (inactive) | 4% (inactive) | -9.99% (inactive) | 17.9% (inactive) | 1.49% (inactive) | 91.7% (inactive) | 0.14 (inactive) | 13% (inactive) | -4.64% (inactive) |

From PubChem BioAssay
